Source: the supplement of paper PMC7411054
Counter-ions that a name gives are not always drawn.

Assays:
Assay in all cases: lowest phenotypically active concentration; higher = less potent
Details in all cases: treatment time: 24 h
HepG2-ACTB-RAB5A = tested on: HepG2-ACTB-RAB5A
Summary of the method: (§1)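 Four wells per concentration (0.3, 1, 3 or 9 µM) were treated for 24 h in each of fifteen gene-edited reporter lines from A549, HepG2 and WPMY1 cells, then imaged live. After normalising live-cell features to solvent control wells, deviation was defined as ≥3 of 4 wells lying past the 95th percentile of control Euclidean distances. Reproducibility was defined as a median replicate Pearson correlation above the 95th percentile of non-replicates. Both had to hold for phenotypic activity.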

HepG2-CANX-COX4 = tested on: HepG2-CANX-COX4
Summary of the method: as §1

HepG2-GM130-SQSTM1 = tested on: HepG2-GM130-SQSTM1
Summary of the method: as §1

HepG2-TP53BP1-CLTA = tested on: HepG2-TP53BP1-CLTA
Summary of the method: as §1

HepG2-TUBA1B-RELA = tested on: HepG2-TUBA1B-RELA
Summary of the method: as §1

WPMY1-ACTB-RAB5A = tested on: WPMY1-ACTB-RAB5A
Summary of the method: as §1

WPMY1-CANX-COX4 = tested on: WPMY1-CANX-COX4
Summary of the method: as §1

WPMY1-GM130-SQSTM1 = tested on: WPMY1-GM130-SQSTM1
Summary of the method: as §1

WPMY1-TP53BP1-CLTA = tested on: WPMY1-TP53BP1-CLTA
Summary of the method: as §1

WPMY1-TUBA1B-RELA = tested on: WPMY1-TUBA1B-RELA
Summary of the method: as §1

| Structure (SMILES) | lowest phenotypically active concentration (HepG2-ACTB-RAB5A) | lowest phenotypically active concentration (HepG2-CANX-COX4) | lowest phenotypically active concentration (HepG2-GM130-SQSTM1) | lowest phenotypically active concentration (HepG2-TP53BP1-CLTA) | lowest phenotypically active concentration (HepG2-TUBA1B-RELA) | lowest phenotypically active concentration (WPMY1-ACTB-RAB5A) | lowest phenotypically active concentration (WPMY1-CANX-COX4) | lowest phenotypically active concentration (WPMY1-GM130-SQSTM1) | lowest phenotypically active concentration (WPMY1-TP53BP1-CLTA) | lowest phenotypically active concentration (WPMY1-TUBA1B-RELA) |
| --- | --- | --- | --- | --- | --- | --- | --- | --- | --- | --- |
| CC1(C)CC(=O)C2=C(C1)NC(=S)NC2c1cccc(O)c1 (stereo not given) [Dimethylenastron] | 1 µM | 1 µM | 1 µM | 1 µM | 1 µM | 1 µM | 3 µM | 1 µM | 1 µM | 1 µM |
| COc1cc(OC2CCN(C)CC2)ccc1Nc1ncc2c(n1)n(C1CCCC1)c(=O)n2C | 3 µM | 9 µM | 3 µM | 9 µM | 9 µM | 9 µM | 9 µM | 9 µM | 9 µM | 9 µM |
| NC(=O)Nc1sc(-c2ccc(F)cc2)cc1C(N)=O | 9 µM | 3 µM | 9 µM | 9 µM | 9 µM | 9 µM | 9 µM | 9 µM | 9 µM | 9 µM |
| Nc1nc(S)c2[nH]cnc2n1 [thioguanine] | 9 µM | 1 µM | 1 µM | 1 µM | 1 µM | 1 µM | 1 µM | 1 µM | 9 µM | 9 µM |
| CCCCc1oc2ccccc2c1C(=O)c1cc(I)c(OCCN(CC)CC)c(I)c1 [amiodarone] | 9 µM | 9 µM | 9 µM | 9 µM | 3 µM | 9 µM | 9 µM | 9 µM | 9 µM | 9 µM |
| C[C@@H](Oc1cc(-n2cnc3ccc(CN4CCN(C)CC4)cc32)sc1C(N)=O)c1ccccc1C(F)(F)F | ≤ 0.3 µM | ≤ 0.3 µM | ≤ 0.3 µM | ≤ 0.3 µM | ≤ 0.3 µM | ≤ 0.3 µM | 3 µM | ≤ 0.3 µM | ≤ 0.3 µM | ≤ 0.3 µM |
| Cn1cc(-c2[nH]c3cc(NC(=O)[C@H](N)C4CCCCC4)cc4c3c2C=NNC4=O)cn1 | 1 µM | 3 µM | 1 µM | 3 µM | 1 µM | ≤ 0.3 µM | ≤ 0.3 µM | ≤ 0.3 µM | ≤ 0.3 µM | ≤ 0.3 µM |
| Oc1cccc(Nc2ccnc3cc(-c4cccc(CN5CCOCC5)c4)sc23)c1 [LCB 03-0110 dihydrochloride] | 1 µM | 1 µM | 3 µM | 3 µM | 1 µM | 3 µM | 3 µM | 3 µM | 3 µM | 3 µM |
| O=C(CCCCCCC(=O)Nc1ccccc1)NO | 1 µM | 1 µM | ≤ 0.3 µM | 3 µM | 1 µM | 1 µM | ≤ 0.3 µM | 1 µM | 1 µM | 1 µM |
| CC(C)NCCCn1c(Sc2cc3c(cc2I)OCO3)nc2c(N)ncnc21 | ≤ 0.3 µM | ≤ 0.3 µM | ≤ 0.3 µM | ≤ 0.3 µM | ≤ 0.3 µM | ≤ 0.3 µM | ≤ 0.3 µM | ≤ 0.3 µM | ≤ 0.3 µM | ≤ 0.3 µM |
| Cc1c(CN2CCN(C(=O)[C@H](C)O)CC2)sc2c(N3CCOCC3)nc(-c3cnc(N)nc3)nc12 | ≤ 0.3 µM | ≤ 0.3 µM | ≤ 0.3 µM | 1 µM | ≤ 0.3 µM | ≤ 0.3 µM | ≤ 0.3 µM | ≤ 0.3 µM | ≤ 0.3 µM | ≤ 0.3 µM |
| Cc1cc(Nc2nc(N[C@@H](C)c3ncc(F)cn3)ncc2Cl)n[nH]1 | 1 µM | 3 µM | 3 µM | ≤ 0.3 µM | 1 µM | 3 µM | 9 µM | 9 µM | 3 µM | 3 µM |
| Clc1ccc(N/N=C(\c2ccccc2)c2ccccn2)nc1 | ≤ 0.3 µM | ≤ 0.3 µM | 1 µM | ≤ 0.3 µM | ≤ 0.3 µM | 1 µM | 1 µM | 1 µM | 1 µM | 1 µM |
| O=C1c2c(O)ccc(O)c2C(=O)c2c(NCCNCCO)ccc(NCCNCCO)c21 [mitoxantrone] | ≤ 0.3 µM | ≤ 0.3 µM | ≤ 0.3 µM | ≤ 0.3 µM | ≤ 0.3 µM | ≤ 0.3 µM | ≤ 0.3 µM | ≤ 0.3 µM | ≤ 0.3 µM | ≤ 0.3 µM |
| CN[C@H]1CC[C@@H](c2ccc(Cl)c(Cl)c2)c2ccccc21 [sertraline] | 3 µM | 9 µM | 3 µM | 3 µM | 3 µM | 3 µM | 3 µM | 3 µM | 3 µM | 3 µM |
